Measured values from PubChem BioAssay (EPA / NIEHS).
Some structures have more than one record in an assay (separate samples or runs), and their calls can disagree. The source made the active and inactive calls. Rule for the calls: active = hit-call score of the fitted dose curve at least 0.9, where 1 is the maximum; inactive = score below 0.9.

Experiment: ATG_AP_2_CIS: Attagene CIS-FACTORIAL HepG2 Assay for human Activator Protein 2 (AP-2) (AID 2282932)
Settings: HepG2 AP-2 cis-reporter, Attagene transcription factor profiling; actives raise or lower the signal
Protocol: ATG_CIS is a cell-based, multiplexed-readout assay that uses HepG2, a human liver cell line, with measurements taken at 24 hours after chemical dosing in a 24-well plate.ATG_AP_2_CIS is one of 52 assay component(s) measured or calculated from the ATG_CIS assay. It is designed to make measurements of mRNA induction, a form of inducible reporter, as detected with fluorescence intensity signals by Reverse transcription polymerase chain reaction (RT-PCR) and Capillary electrophoresis technology.Data from the assay component ATG_AP_2_CIS was analyzed into 1 assay endpoint. This assay endpoint, ATG_AP_2_CIS, was analyzed with bidirectional fitting relative to DMSO as the negative control and baseline of activity. Using a type of inducible reporter, measures of mRNA for gain or loss-of-signal activity can be used to understand the reporter gene at the transcription factor-level as they relate to the gene TFAP2A and TFAP2B and TFAP2D. Furthermore, this assay endpoint can be referred to as a primary readout, because this assay has produced multiple assay endpoints where this one serves a reporter gene function. To generalize the intended target to other relatable targets, this assay endpoint is annotated to the dna binding intended target family, where the subfamily is basic helix-turn-helix leucine zipper.
Human liver HepG2 cells are transiently transfected with multiple reporter transcription units (MRTUs) in 6-well plates using FuGene 6 reagent (Roche; 3 ml FuGene/1 mg DNA). The MRTU constructs are regulated by a cis-regulating element (promoter). […] A major difference between the CIS and TRANS system is that in CIS activities of endogenous TFs are measured, whereas the TRANS assay evaluates changes in activities of exogenous, chimeric NR-Gal4 proteins. […] At the end of 24 hour incubation, total RNA was isolated using TriZol reagent (Invitrogen). The isolated RNA is then reverse-transcribed using oligo(dT) primer and Mo-MLV reverse transcriptase (Invitrogen) with DNAse I (Ambion) treatment for 30 min. The one-tenth of the produced cDNA was amplified by PCR using Taq DNA polymerase (Invitrogen) and two reporter sequence-specific primers. The PCR products were fluorescently labeled by primer extension with 6-arboxyfluorescein (6-FAM) 5'-labeled reporter sequence-specific primer (2 min at 95 C, 20 s at 68 C and 10 min at 72 C) and these products were digested with 5U of HpaI (New England Biolabs) for 2h at 37 C. The fragments were purified using Qiaquick PCR columns (Qiagen), analyzed on an ABI 3130xL genetic analyzer (Applied Biosystems) with peak positions identified by using a set of X-rhodamine (ROX)-labeled MapMarker1000 molecular weight standards (BioVentures). The raw capillary electrophoresis data was processed using Attagraph software (Attagene).

Row | Structure (SMILES) | outcome | AC50
1 | COP(=S)(OC)Oc1ccc(Sc2ccc(OP(=S)(OC)OC)cc2)cc1 | inactive | 
2 | O=C(Nc1ccc2[nH]ccc2c1)c1cc2cc(F)ccc2n1Cc1cccc(F)c1 | inactive | 
3 | COP(=S)(OC)Oc1c(Cl)cc(C)cc1Cl | inactive | 
4 | CCOP(OCC)OCC | inactive | 
5 | CCOC(=O)Nc1cccc(OC(=O)Nc2ccccc2)c1 | inactive | 
6 | N#CCc1ccc(Cl)cc1 | inactive | 
7 | COC[C@H](C)N(C(=O)CCl)c1c(C)csc1C | inactive | 
8 | COC(=O)c1sccc1S(=O)(=O)NC(=O)Nc1nc(C)nc(OC)n1 | inactive | 
9 | CC(=O)C=C(C)C | inactive | 
10 | O=C(O)C(F)(F)C(F)(F)C(F)(F)C(F)(F)C(F)(F)C(F)(F)C(F)(F)C(F)(F)C(F)(F)C(F)(F)F | inactive | 55.8 µM (active)
11 | CCOC(=O)/C=C(C)/C=C/C[C@@H](C)CCCC(C)C |  | 46.9 µM (active)
12 | Nc1ncc([N+](=O)[O-])s1 | inactive | 
13 | O=C(O)C(Cl)(Cl)Cl | inactive | 
14 | CCCCCCCCc1ccc(O)cc1 | inactive | 
15 | Fc1ccc(C2(Cn3cncn3)OC2c2ccccc2Cl)cc1 (stereo not given) | inactive | 
16 | CCc1ccccc1C | inactive | 
17 | CCOP(=S)(OCC)SCCS(=O)(=O)CC | inactive | 
18 | c1cc[c]([Hg][c]2ccccc2)cc1 | inactive | 
19 | O=C(Cl)c1ccc(Cl)cc1 | inactive | 
20 | CC(=[OH+])/C=C(/C)[O-].CC(=[OH+])/C=C(/C)[O-].CC(=[OH+])/C=C(/C)[O-].[Al] | inactive | 

Row | Structure (SMILES) | outcome | AC50
21 | C=CC(=O)OCCCCCC(C)C | inactive | 
22 | O=C1C(Cl)=C(Cl)C(=O)c2ccccc21 | inactive | 
23 | C=CC#N | inactive | 
24 | CC(=O)C(Cl)C(=O)N(C)C (stereo not given) | inactive | 
25 | CCC(=O)C(CC(C)N(C)C)(c1ccccc1)c1ccccc1 (stereo not given) | inactive | 
26 | CCC[CH2][Sn]([CH2]CCC)([CH2]CCC)[O]C(=O)c1ccccc1 | inactive | 
27 | CCNc1nc(NC(C)(C)C)nc(SC)n1 | inactive | 
28 | CNC(=O)O/N=C/C(C)(C)S(C)=O (stereo not given) | inactive | 
29 | CCCCC(CC)CO[N+](=O)[O-] (stereo not given) | inactive | 
30 | CC(C)OC(=O)Nc1ccccc1 | inactive | 
31 | COc1ccc(C=O)cc1OC | inactive | 
32 | O=P(O)(O)CN(CP(=O)(O)O)CP(=O)(O)O | inactive | 
33 | C[C@H]1CCCC(=O)CCC/C=C/c2cc(O)cc(O)c2C(=O)O1 | inactive | 
34 | O=CC=O | inactive | 
35 | Clc1nc(Cl)nc(Cl)n1 | inactive | 
36 | CCOC(=O)CP(=O)(OCC)OCC | inactive | 
37 | COP(=S)(OC)Oc1ccc(S(=O)(=O)N(C)C)cc1 | inactive | 
38 | C=C(C)C(=O)[O][Sn]([CH2]CCC)([CH2]CCC)[CH2]CCC |  | 0.412 µM (active)
39 | C=C(C)C#N | inactive | 
